{"source": "PubChem BioAssay AID492950", "about": "(Southern Research Specialized Biocontainment Screening …, 2010)", "note": "Potency and affinity values are given separately. Active and inactive are the calls of the source. Where a call stands in place of a potency, no number is given. The rule behind the calls is not given here."}
{"assay": "viability loss in mammalian cells – cytotoxicity control, dose response (AID 492950)", "settings": "mammalian cell viability, cytotoxicity counter-screen; series mostly up to 40 µM"}
{"smiles": "O=C(Cc1cc(=O)[nH][nH]1)N/N=C/c1c(F)cccc1Cl", "outcome": "inactive"}
{"smiles": "CCOc1cc(C2C(C#N)=C(N)Oc3n[nH]c(-c4ccccc4)c32)ccc1O", "note": "(centres undefined)", "outcome": "inactive"}
{"smiles": "Cc1ccsc1/C=N/NC(=O)Cc1cc(=O)[nH][nH]1", "outcome": "inactive"}
{"smiles": "CC(=O)N(C1CC(C)C(C#N)(C#N)C1(C#N)C#N)N(C)C", "note": "(centres undefined)", "outcome": "inactive"}
{"smiles": "Cc1nc2ccccc2c2c1C(=O)N(C)C2=O", "outcome": "inactive"}
{"smiles": "COc1cccc(-c2[nH]nc3c2C(c2ccsc2)C(C#N)=C(N)O3)c1", "note": "(centres undefined)", "outcome": "inactive"}
{"smiles": "O=C1CC(CSc2ccc(Cl)cc2)=NN1", "outcome": "inactive"}
{"smiles": "O=C(CSCc1cc(=O)[nH][nH]1)Nc1ccc(F)cc1", "outcome": "inactive"}
{"smiles": "Cc1ccc(-n2nnc3c(SCC(=O)NCC4CCCO4)ncnc32)cc1", "note": "(centres undefined)", "outcome": "inactive"}
{"smiles": "O=C(Cc1cc(=O)[nH][nH]1)N/N=C/c1ccccc1Cl", "outcome": "inactive"}
{"smiles": "O=C(Cc1cc(=O)[nH][nH]1)N/N=C/c1c(Cl)cccc1Cl", "outcome": "inactive"}
{"smiles": "O=C1NC2=C(CCc3ccccc32)C(c2ccccc2)N1", "note": "(centres undefined)", "outcome": "inactive"}
{"smiles": "CCCCc1ccc(NC(=O)CSCc2cc(=O)[nH][nH]2)cc1", "outcome": "inactive"}
{"smiles": "N#CC1=C(N)Oc2n[nH]c(-c3cccs3)c2C1c1ccsc1", "note": "(centres undefined)", "outcome": "inactive"}
{"smiles": "Cc1ccc(-c2cc(=O)[nH][nH]2)c(C)c1", "outcome": "inactive"}
{"smiles": "CSCCC1C(C#N)=C(N)Oc2n[nH]c(-c3cccs3)c21", "note": "(centres undefined)", "outcome": "inactive"}
{"smiles": "O=C(Cc1cc(=O)[nH][nH]1)N/N=C/C=C/c1ccccc1", "outcome": "inactive"}
{"smiles": "Cc1[nH]n(-c2ccccc2)c(=O)c1C(c1cccc([N+](=O)[O-])c1)c1c(C)[nH]n(-c2ccccc2)c1=O", "outcome": "inactive"}
{"smiles": "Cc1ccccc1-c1nc(CN(C)C(C)c2ccon2)c(C)o1", "note": "(centres undefined)", "outcome": "inactive"}
